PAFAH2 inh: inhibitors of human PAFAH2 | Q99487 | recombinant PAFAH2, FP-rhodamine activity probe, fluorescence polarization | inhibition, % at 3.39 µM | actives 0.99% (n = 340,000) | AID 492956;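 active means inhibition above the mean over all tested compounds plus 3 SD, cut at about 30% in these data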;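 further: inhibitors block probe labeling of enzyme so polarization drops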
PAFAH1B3 inh: blocks human PAF acetylhydrolase 1B catalytic subunit 3 | Q15102 | actives 0.28% (n = 340,000) | recombinant PAFAH1B3, FP-rhodamine probe, fluorescence polarization | inhibition, % at 3.39 µM | AID 492972;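 active means inhibition above the screen-wide average of all tested compounds plus 3 SD, cut at about 25% in these data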
PAFAH1B2 FP inh: inhibitors of human PAFAH1B2 | actives 1.2% (n = 340,000) | inhibition, % at 3.39 µM | AID 492953 | recombinant PAFAH1B2, FP-rhodamine activity probe, fluorescence polarization;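 active means inhibition above the mean of all tested compounds plus 3 SD, cut at about 24% in these data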
LYPLA1 inh: counter-screen for PME1 inhibitors: inhibitors of human LYPLA1; recombinant LYPLA1, FP-Rh probe fluorescence polarization; O75608; AID 2174; inhibition, % at 5.9 µM; actives 0.16% (n = 320,000);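 active means inhibition above the mean of all tested compounds plus 3 SD, set per campaign, cut at about 14% in these data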;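 further: inhibitors block serine hydrolase probe labeling of LYPLA1 so polarization falls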
Target sequence (O75608 whole entry, looked up): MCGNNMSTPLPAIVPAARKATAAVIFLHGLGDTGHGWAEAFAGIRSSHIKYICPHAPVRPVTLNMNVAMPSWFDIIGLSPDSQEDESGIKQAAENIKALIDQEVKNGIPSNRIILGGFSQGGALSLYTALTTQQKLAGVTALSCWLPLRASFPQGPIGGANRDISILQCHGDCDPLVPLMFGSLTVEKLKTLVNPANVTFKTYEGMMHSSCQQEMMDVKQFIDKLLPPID
pPAFAH FP inh: pPAFAH (human) enzyme inhibition; recombinant pPAFAH, FP-rhodamine probe fluorescence polarization; AID 463082; Q13093; inhibition, % at 3.39 µM; actives 1.5% (n = 330,000);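 active means inhibition above the mean inhibition across the screen plus 3 SD, cut at about 25% in these data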;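 further: inhibitors block binding of the rhodamine activity-based probe so polarization drops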
Target sequence (Q13093 whole entry, looked up): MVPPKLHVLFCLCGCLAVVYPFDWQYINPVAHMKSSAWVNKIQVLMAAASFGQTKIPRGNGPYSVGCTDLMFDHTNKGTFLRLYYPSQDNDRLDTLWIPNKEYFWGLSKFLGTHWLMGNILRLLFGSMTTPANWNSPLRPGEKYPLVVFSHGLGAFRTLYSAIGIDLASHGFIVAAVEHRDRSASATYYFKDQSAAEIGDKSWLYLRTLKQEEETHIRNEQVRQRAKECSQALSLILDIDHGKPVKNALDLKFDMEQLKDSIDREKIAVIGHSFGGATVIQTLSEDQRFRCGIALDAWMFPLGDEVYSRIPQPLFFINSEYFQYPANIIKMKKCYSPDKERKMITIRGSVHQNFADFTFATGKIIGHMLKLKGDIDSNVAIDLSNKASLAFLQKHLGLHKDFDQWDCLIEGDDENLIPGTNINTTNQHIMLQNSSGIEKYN
LYPLA2 counter: blocks human lysophospholipase 2, a PME1 counter-screen; O95372; recombinant LYPLA2, FP-Rh probe fluorescence polarization; inhibition, % at 5.9 µM; actives 0.38% (n = 320,000);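 active means inhibition above the screen-wide mean plus 3 SD, limit set per campaign, cut at about 26% in these data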
Of the large screens only hits and unclear results are named; the others gave an inactive call. The list is not random: actives were taken first. Their share in the collection is about 2.9%.

CSCCC(NC(=O)c1ccccc1Cl)C(=O)N(C)CC(=O)Nc1ccc(N2CCOCC2)cc1 (stereo unspecified)	pPAFAH FP inh 28.6
CC[C@@H]1C=C(C(=O)O)[C@H](c2ccc(Cl)cc2)N1S(=O)(=O)c1ccc(C)cc1	none (no result: LYPLA1 inh, LYPLA2 counter)
COc1cccc(C(=O)Oc2ccc(/C=N/Nc3ccc(C(=O)O)cc3)cc2OC)c1	pPAFAH FP inh 28.3
Cc1ccc(-c2cn(-c3ccccc3)c(SCC(N)=O)n2)cc1C	pPAFAH FP inh 30
CN(CC(=O)Nc1ccc(F)cc1)C(=O)c1cc(-c2ccco2)nc2ccccc12	pPAFAH FP inh 27
O=C1NC(c2cccc(Br)c2)=N/C1=C\c1ccco1	pPAFAH FP inh 31
CCCS(=O)(=O)N1CCCC(C(=O)NCCc2ccccc2)C1 (stereo unspecified)	none
[O-][n+]1onc2c1CCC(=N/O)/C2=N\Nc1ccccc1	pPAFAH FP inh 41 (no result: PAFAH2 inh, PAFAH1B3 inh, PAFAH1B2 FP inh)
COc1ccc(NS(=O)(=O)c2ccc(-c3n[nH]c(=S)n3Cc3ccccc3)cc2)cc1	pPAFAH FP inh 25.1
COc1ccc(NS(=O)(=O)c2ccc(C)c(C(=O)NC3CCN(Cc4ccccc4)CC3)c2)cc1	pPAFAH FP inh 26.4
N=c1c(S(=O)(=O)c2ccc(Br)cc2)cc2c(=O)n3ccccc3nc2n1CCN1CCOCC1	PAFAH1B2 FP inh 40.7 (no result: LYPLA1 inh, pPAFAH FP inh, LYPLA2 counter)
Cc1ccc(C(=O)OCC(=O)NCCC2=CCCCC2)cc1N	none
S=c1[nH]nc(Cc2ccccc2)n1-c1ccc(Cl)cc1	PAFAH1B2 FP inh 28.6
O=C(CSc1ccccn1)C12CC3CC(CC(C3)C1)C2	PAFAH1B2 FP inh 26
CC(C)(C)NC(=O)COC(=O)c1ccc(Cl)nc1	none
[O-][n+]1c2c(nn1-c1ccccc1)/C(=N/O)CCC2	none
COc1cccc(/C=C2\SC(=S)N(CCC(=O)N3CCCCC3CCO)C2=O)c1 (stereo unspecified)	none
CCN(C(C)=O)c1nc(CCl)cs1	none
CNC(=O)c1cc(S(=O)(=O)Nc2ccc(C)cc2C)ccc1C	pPAFAH FP inh 30
COc1cccc(CSc2nc3sc(C)c(C)c3c(=O)n2Cc2ccco2)c1	pPAFAH FP inh 25.8
CCN1C(=O)/C(=C\c2ccc(-c3ccc([N+](=O)[O-])cc3OC)o2)SC1=Nc1cccc(C(=O)O)c1	PAFAH1B2 FP inh 24 (no result: LYPLA1 inh, pPAFAH FP inh, LYPLA2 counter)
O=C(O)c1ccccc1-c1nc(-c2ccccc2)c(-c2ccccc2)[nH]1	none
O=C(C1CCN(c2nnc(N3CCCC3=O)s2)CC1)N1CCN(c2cccc(C(F)(F)F)c2)CC1	none
O=C(CCCc1ccccc1)Nc1cccc(C(=O)O)c1	PAFAH1B2 FP inh 25
COC(=O)c1ccccc1C(=O)N1CCOCCN(C(=O)c2ccccc2C(=O)OC)CCOCC1	none
CCn1c(C)nc2cc(S(=O)(=O)C(F)(F)C(F)C(F)(F)F)ccc21 (stereo unspecified)	none
O=C(OCC(=O)C12CC3CC(CC(C3)C1)C2)c1ccccn1	PAFAH1B2 FP inh 25
CCOC(=O)CC(=O)NC(CC(=O)OC)c1ccc(Br)cc1 (stereo unspecified)	none
CC1(OC(=O)C2CCCC2)C(=O)C=C2C=C(C3CC3)OC=C2C1=O (stereo unspecified)	pPAFAH FP inh 26 (no result: PAFAH2 inh, PAFAH1B3 inh, PAFAH1B2 FP inh)
Cc1cccc(NC(=O)CCc2ccccc2)c1C	none
CC1CCc2[nH]c3ccc(C(=O)N(C)CC(=O)Nc4ccc(F)cc4)cc3c2C1 (stereo unspecified)	PAFAH2 inh 49, PAFAH1B2 FP inh 39
COc1ccc([C@@H]2CC=C(C(=O)O)[C@H](c3cccc(Cl)c3)N2S(=O)(=O)c2ccc(C)cc2)cc1OC	none
CCN1CCN(C(=O)c2ccc(CSc3ccc(C)cc3)cc2)CC1	PAFAH1B2 FP inh 40
CCCCNC(=O)CC1N=C2c3ccccc3N=C(SCC(=O)Nc3ccccc3OC)N2C1=O (stereo unspecified)	none
CC1(COS(N)(=O)=O)CCCCC1	PAFAH1B2 FP inh 34.6
Cc1ccc(S(=O)(=O)N2[C@@H](c3ccc(F)cc3)C(C(=O)O)=CC[C@H]2c2cccs2)cc1	PAFAH1B2 FP inh 30
COc1ccc(Cl)cc1N=Cc1c(O)cc(C)oc1=O	none
Cc1ccc(SCC(=O)OCC(=O)N(C)C2CCS(=O)(=O)C2)cc1C (stereo unspecified)	pPAFAH FP inh 25
COC(=O)c1ccccc1S(=O)(=O)N(CCCO)Cc1cc2c(C)ccc(C)c2[nH]c1=O	none
CCCN(CCC)S(=O)(=O)c1ccc(NC(=O)C2CCCO2)cc1 (stereo unspecified)	none
COC(=O)c1cc(NC(=O)Cc2cccs2)cc(C(=O)OC)c1	pPAFAH FP inh 26
N#CC1=C(S)N(c2ccccc2)C(c2ccc(-c3cccc(Cl)c3)o2)NC1=O (stereo unspecified)	pPAFAH FP inh 28.4
CN(Cc1ccccc1Br)C(=O)CN1C(=O)NC2(CCCCCC2)C1=O	none
CN(C)c1ccc(O)c2c1CC1CC3[C@@H](N(C)C)C(=O)C(C(N)=O)C(=O)[C@]3(O)C(=O)C1C2=O (stereo partly specified)	none (no result: LYPLA1 inh, LYPLA2 counter)
Cc1cc(C)c([N+](=O)[O-])cc1-c1ccc(/C=N/c2c(-c3ccco3)nc3ccccn23)o1	pPAFAH FP inh 32
CCOc1ccc(-c2n[nH]c(=S)c3ccccc23)cc1	none
O=C(C[C@@H]1C/C=C\C[C@@H](Cc2ccc(F)cc2)C(=O)OC[C@H]2CCCN2C1=O)N[C@H](CO)Cc1ccccc1	PAFAH1B2 FP inh 30.8 (no result: LYPLA1 inh, LYPLA2 counter)
COc1cc(-c2nc3sc(C)c(C)c3c(=O)o2)cc(OC)c1OC	none
N=c1c(S(=O)(=O)c2ccccc2)cc2c(=O)n3ccccc3nc2n1Cc1ccco1	pPAFAH FP inh 26.1
O=S(=O)(Nc1ncccn1)c1ccc(NC(=S)NCCc2ccc(Cl)cc2)cc1	PAFAH1B2 FP inh 44
S=C(Nc1ccc(Oc2ccccc2)cc1)N1CCOCC1	PAFAH2 inh 127.1, PAFAH1B3 inh 115.1, PAFAH1B2 FP inh 93.2
O=C(OCC(=O)C12CC3CC(CC(C3)C1)C2)c1ccc(O)cc1O	PAFAH2 inh 33, PAFAH1B2 FP inh 26
CSc1cccc(NC(=O)CCS(=O)(=O)c2cccc3nonc23)c1	none
O=C(OC[C@H]1O[C@@H](OC(=O)c2cc(O)c(O)c(OC(=O)c3cc(O)c(O)c(O)c3)c2)[C@H](OC(=O)c2cc(O)c(O)c(OC(=O)c3cc(O)c(O)c(O)c3)c2)[C@@H](OC(=O)c2cc(O)c(O)c(OC(=O)c3cc(O)c(O)c(O)c3)c2)[C@@H]1OC(=O)c1cc(O)c(O)c(OC(=O)c2cc(O)c(O)c(O)c2)c1)c1cc(O)c(O)c(OC(=O)c2cc(O)c(O)c(O)c2)c1	pPAFAH FP inh 70 (no result: PAFAH2 inh, PAFAH1B3 inh, PAFAH1B2 FP inh)
O=C1Nc2ccc(F)cc2C12Nc1ccccc1-c1nnc(SCc3ccccc3Cl)nc1O2 (stereo unspecified)	PAFAH1B2 FP inh 25
COc1cc(/C=C(\C#N)c2nc3ccccc3s2)cc([N+](=O)[O-])c1O	PAFAH2 inh 54.7, PAFAH1B3 inh 42.3, PAFAH1B2 FP inh 28.8 (no result: LYPLA1 inh, pPAFAH FP inh, LYPLA2 counter)
CCN1CCN(c2cc(C)c3cc(NC(=O)c4cccnc4Cl)ccc3n2)CC1	none
CSc1nc(O)c(C2OC(=O)c3ccccc32)c(=O)[nH]1 (stereo unspecified)	none
C=CCNC(=O)NC(=O)COC(=O)/C(C#N)=C/c1cc(C)n(CCC(C)C)c1C	none
C=CCNC(=O)Cn1nc(-c2ccccc2)ccc1=O	none
CC1(c2nnc(-c3ccc(F)cc3)o2)CC(c2cccnc2)=NO1 (stereo unspecified)	none
Cc1cccc(/C(N)=N/OC(=O)c2ccc(F)cc2)c1	none

Compound activity (PubChem BioAssay)
